Data taken from PMC7862700, “An all-to-all approach to the identification of sequence-specific readers for epigenetic DNA modifications on cytosine”.

Key:
Assay in all cases: DAPPL (digital affinity profiling via proximity ligation, sequencing); 10 mM Tris-HCl pH 7.5, 50 mM NaCl, 1 mM DTT, 4% glycerol, room temperature, 30 min; GST-TFs on glutathione beads, 16-mer random dsDNA library, 0.1% formaldehyde crosslink after washing; high values mean tight binding
FEV = biological target: T1, FEV (Homo sapiens, UniProt Q99581 1-238); conditions: protein: recombinant; tags: N-terminal GST; dsDNA, one strand shown
T1 sequence: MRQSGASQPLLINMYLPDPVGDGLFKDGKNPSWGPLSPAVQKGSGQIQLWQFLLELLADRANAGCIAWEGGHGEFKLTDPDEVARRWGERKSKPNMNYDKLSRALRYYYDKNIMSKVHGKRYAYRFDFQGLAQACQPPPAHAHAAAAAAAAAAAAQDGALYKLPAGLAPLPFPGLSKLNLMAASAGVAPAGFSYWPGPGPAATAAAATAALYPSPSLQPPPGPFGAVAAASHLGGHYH
In short: (§1)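 After expression in yeast as GST fusions, human transcription factors were bound to glutathione beads, DNA-barcoded and mixed with a tag-only sample. The pools were incubated with 200 nmole of a 16-mer random double-stranded DNA library in Tris/NaCl/DTT/glycerol buffer (30 min, room temperature), washed and crosslinked with 0.1% formaldehyde. Proximity ligation with BsaI/T4 ligase ran for 1 h at 37 °C, before PCR amplification and sequencing on an Illumina NextSeq500. Binding signal is a hexamer's read frequency for a factor divided by its frequency for the tag-only sample.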

ETV5 = ETV5 (Homo sapiens, UniProt P41161 1-510); conditions: protein: recombinant; tags: N-terminal GST; dsDNA, one strand shown
Sequence of ETV5 (P41161 whole entry): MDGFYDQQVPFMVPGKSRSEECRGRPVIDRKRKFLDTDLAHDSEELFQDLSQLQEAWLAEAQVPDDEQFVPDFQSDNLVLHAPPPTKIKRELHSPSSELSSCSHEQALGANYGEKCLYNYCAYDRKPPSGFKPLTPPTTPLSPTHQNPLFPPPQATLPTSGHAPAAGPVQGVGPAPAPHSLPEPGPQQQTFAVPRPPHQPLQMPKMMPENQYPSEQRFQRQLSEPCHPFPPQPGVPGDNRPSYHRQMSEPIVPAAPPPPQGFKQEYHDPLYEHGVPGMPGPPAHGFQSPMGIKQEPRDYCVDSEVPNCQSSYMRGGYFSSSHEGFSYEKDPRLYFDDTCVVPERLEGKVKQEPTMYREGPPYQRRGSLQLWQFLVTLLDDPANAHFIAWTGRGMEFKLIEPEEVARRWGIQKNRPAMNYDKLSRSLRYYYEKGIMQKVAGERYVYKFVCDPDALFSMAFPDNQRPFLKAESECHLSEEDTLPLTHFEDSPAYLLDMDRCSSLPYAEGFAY
In short: as §1

HSF1 = HSF1 (Homo sapiens, UniProt Q00613 1-529); conditions: protein: recombinant; tags: N-terminal GST; chain copies: 3; dsDNA, one strand shown
Sequence of HSF1 (Q00613 whole entry): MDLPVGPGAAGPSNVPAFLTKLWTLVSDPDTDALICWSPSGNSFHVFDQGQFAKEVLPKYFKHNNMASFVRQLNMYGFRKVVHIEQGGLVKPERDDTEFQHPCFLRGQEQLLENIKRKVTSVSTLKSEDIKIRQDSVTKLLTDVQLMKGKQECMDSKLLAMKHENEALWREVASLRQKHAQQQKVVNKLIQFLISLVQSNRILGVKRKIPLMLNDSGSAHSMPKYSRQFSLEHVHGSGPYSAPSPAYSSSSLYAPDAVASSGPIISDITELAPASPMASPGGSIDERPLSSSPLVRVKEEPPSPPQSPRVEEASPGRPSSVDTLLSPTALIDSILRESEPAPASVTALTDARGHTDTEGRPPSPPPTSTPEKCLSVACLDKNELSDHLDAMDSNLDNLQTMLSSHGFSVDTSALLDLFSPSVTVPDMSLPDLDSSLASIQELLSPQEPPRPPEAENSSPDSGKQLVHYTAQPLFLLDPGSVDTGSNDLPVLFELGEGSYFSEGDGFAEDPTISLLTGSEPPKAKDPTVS
In short: as §1

SPIC = biological target: T2, SPIC (Homo sapiens, UniProt Q8N5J4 1-248); conditions: protein: recombinant; tags: N-terminal GST; dsDNA, one strand shown
T2 sequence: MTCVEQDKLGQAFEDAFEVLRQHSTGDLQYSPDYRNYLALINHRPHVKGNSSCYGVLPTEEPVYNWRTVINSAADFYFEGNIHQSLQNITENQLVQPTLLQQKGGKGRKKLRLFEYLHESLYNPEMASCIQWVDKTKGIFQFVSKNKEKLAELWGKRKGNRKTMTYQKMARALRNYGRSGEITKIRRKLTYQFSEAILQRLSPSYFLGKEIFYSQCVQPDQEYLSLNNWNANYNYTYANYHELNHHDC
In short: as §1

ELF4 = ELF4 (Homo sapiens, UniProt Q99607 1-663); conditions: protein: recombinant; tags: N-terminal GST; dsDNA, one strand shown
Sequence of ELF4 (Q99607 whole entry): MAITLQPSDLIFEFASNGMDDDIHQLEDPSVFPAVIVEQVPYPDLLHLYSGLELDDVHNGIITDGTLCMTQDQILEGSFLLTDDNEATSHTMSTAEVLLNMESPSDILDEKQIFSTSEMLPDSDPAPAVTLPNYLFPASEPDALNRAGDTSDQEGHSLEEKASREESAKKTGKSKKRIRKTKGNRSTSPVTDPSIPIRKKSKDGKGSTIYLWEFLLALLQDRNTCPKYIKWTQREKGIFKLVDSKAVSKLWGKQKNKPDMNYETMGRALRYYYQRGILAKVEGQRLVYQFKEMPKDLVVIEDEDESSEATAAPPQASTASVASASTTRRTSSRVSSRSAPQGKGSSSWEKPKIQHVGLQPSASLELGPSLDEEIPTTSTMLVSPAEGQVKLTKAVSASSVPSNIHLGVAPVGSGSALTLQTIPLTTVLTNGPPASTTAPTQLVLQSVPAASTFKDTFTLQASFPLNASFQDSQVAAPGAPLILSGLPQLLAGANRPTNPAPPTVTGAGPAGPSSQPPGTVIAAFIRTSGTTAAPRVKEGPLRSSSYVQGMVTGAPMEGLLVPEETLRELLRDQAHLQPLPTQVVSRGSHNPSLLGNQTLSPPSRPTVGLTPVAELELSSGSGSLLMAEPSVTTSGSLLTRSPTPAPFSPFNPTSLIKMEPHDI
In short: as §1

ELK4 = biological target: T3, ELK4 (Homo sapiens, UniProt P28324-2 1-405); conditions: protein: recombinant; tags: N-terminal GST; dsDNA, one strand shown
T3 sequence: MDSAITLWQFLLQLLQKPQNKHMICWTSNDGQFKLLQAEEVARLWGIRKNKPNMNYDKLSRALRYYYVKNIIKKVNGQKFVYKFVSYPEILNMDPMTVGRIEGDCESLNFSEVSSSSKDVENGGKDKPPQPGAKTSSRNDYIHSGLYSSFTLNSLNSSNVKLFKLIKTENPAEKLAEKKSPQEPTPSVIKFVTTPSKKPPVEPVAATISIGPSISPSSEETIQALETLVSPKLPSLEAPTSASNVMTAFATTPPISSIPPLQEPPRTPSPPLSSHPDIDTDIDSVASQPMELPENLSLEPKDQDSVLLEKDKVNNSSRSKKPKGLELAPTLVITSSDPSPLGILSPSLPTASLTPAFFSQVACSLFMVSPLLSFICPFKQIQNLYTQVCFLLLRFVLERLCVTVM
In short: as §1

ETV2 = biological target: T4, ETV2 (Homo sapiens, UniProt O00321 1-342); conditions: protein: recombinant; tags: N-terminal GST; dsDNA, one strand shown
T4 sequence: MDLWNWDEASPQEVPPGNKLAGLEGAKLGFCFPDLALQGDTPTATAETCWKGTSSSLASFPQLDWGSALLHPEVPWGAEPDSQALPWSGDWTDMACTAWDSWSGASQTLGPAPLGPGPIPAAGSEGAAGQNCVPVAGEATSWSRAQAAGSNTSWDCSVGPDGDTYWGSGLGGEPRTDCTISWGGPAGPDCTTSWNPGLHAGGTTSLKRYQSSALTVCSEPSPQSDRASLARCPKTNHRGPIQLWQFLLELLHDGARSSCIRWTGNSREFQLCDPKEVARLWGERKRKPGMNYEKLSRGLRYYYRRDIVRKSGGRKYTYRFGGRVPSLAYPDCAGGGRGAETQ
In short: as §1

ELF3 = biological target: T5, ELF3 (Homo sapiens, UniProt P78545 1-371); conditions: protein: recombinant; tags: N-terminal GST; dsDNA, one strand shown
T5 sequence: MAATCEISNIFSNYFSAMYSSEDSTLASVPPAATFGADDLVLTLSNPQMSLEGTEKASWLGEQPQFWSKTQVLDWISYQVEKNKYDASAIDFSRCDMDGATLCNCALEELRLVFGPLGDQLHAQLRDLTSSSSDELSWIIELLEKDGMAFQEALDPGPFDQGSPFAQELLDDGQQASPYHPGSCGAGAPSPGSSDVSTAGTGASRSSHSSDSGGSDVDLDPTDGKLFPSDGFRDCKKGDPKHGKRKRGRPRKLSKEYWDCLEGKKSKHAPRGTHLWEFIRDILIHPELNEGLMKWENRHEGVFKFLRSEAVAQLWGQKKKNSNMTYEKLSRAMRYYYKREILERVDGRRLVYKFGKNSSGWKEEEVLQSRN
In short: as §1

CRX = CRX (Homo sapiens, UniProt O43186 1-299); conditions: protein: recombinant; tags: N-terminal GST; dsDNA, one strand shown
Sequence of CRX (O43186 whole entry): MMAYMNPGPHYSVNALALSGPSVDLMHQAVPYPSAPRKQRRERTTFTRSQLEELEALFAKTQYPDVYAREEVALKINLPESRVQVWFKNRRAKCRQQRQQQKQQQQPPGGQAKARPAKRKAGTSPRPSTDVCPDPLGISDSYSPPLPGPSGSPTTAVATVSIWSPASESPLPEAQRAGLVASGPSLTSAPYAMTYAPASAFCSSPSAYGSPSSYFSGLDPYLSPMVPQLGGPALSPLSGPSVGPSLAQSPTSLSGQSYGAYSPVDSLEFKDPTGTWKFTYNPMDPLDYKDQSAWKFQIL
In short: as §1

ETV1 = ETV1 (Homo sapiens, UniProt P50549 1-477); conditions: protein: recombinant; tags: N-terminal GST; dsDNA, one strand shown
Sequence of ETV1 (P50549 whole entry): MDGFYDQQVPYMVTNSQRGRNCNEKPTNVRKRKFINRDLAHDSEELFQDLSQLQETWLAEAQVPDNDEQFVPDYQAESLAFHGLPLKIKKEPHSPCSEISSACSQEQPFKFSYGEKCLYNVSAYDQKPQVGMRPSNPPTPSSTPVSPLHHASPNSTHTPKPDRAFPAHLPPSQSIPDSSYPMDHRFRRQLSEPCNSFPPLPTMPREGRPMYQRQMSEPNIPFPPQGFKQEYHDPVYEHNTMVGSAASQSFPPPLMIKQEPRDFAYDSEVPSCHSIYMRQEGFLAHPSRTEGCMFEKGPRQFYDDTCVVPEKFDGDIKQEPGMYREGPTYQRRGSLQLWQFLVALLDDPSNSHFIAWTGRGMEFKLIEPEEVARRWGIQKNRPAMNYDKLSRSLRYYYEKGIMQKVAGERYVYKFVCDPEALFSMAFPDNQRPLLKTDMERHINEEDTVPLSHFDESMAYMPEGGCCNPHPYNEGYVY
In short: as §1

CATTTG
binding signal (FEV): 1.21 fold enrichment (6-mer frequency, TF over GST control) | binding signal (ETV5): 1.24 fold enrichment (6-mer frequency, TF over GST control) | binding signal (HSF1): 1.13 fold enrichment (6-mer frequency, TF over GST control) | binding signal (SPIC): 1.15 fold enrichment (6-mer frequency, TF over GST control) | binding signal (ELF4): 1.26 fold enrichment (6-mer frequency, TF over GST control) | binding signal (ELK4): 1.26 fold enrichment (6-mer frequency, TF over GST control) | binding signal (ETV2): 1.29 fold enrichment (6-mer frequency, TF over GST control) | binding signal (ELF3): 1.49 fold enrichment (6-mer frequency, TF over GST control) | binding signal (CRX): 1.07 fold enrichment (6-mer frequency, TF over GST control) | binding signal (ETV1): 1.32 fold enrichment (6-mer frequency, TF over GST control)
